Data published in PMC4336329 (PLoS ONE, 2015).
The campaign covered roughly 310,000 compounds. About 14,000 (4.5%) showed an effect of 50% or more. Effects have a minus sign here. Shown is part of a subset that was picked to be rich in strong results.

What follows are molecules tested against human ether-à-go-go-related gene (hERG) potassium channel (human, UniProt Q12809) (assay: primary screen, population patch clamp on CHO cells stably expressing hERG; higher = less effect of the substance).
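Note: peak tail current of the secondary pulse compared with the same well before compound.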

Sequence of human ether-à-go-go-related gene (hERG) potassium channel (Q12809 whole entry, looked up): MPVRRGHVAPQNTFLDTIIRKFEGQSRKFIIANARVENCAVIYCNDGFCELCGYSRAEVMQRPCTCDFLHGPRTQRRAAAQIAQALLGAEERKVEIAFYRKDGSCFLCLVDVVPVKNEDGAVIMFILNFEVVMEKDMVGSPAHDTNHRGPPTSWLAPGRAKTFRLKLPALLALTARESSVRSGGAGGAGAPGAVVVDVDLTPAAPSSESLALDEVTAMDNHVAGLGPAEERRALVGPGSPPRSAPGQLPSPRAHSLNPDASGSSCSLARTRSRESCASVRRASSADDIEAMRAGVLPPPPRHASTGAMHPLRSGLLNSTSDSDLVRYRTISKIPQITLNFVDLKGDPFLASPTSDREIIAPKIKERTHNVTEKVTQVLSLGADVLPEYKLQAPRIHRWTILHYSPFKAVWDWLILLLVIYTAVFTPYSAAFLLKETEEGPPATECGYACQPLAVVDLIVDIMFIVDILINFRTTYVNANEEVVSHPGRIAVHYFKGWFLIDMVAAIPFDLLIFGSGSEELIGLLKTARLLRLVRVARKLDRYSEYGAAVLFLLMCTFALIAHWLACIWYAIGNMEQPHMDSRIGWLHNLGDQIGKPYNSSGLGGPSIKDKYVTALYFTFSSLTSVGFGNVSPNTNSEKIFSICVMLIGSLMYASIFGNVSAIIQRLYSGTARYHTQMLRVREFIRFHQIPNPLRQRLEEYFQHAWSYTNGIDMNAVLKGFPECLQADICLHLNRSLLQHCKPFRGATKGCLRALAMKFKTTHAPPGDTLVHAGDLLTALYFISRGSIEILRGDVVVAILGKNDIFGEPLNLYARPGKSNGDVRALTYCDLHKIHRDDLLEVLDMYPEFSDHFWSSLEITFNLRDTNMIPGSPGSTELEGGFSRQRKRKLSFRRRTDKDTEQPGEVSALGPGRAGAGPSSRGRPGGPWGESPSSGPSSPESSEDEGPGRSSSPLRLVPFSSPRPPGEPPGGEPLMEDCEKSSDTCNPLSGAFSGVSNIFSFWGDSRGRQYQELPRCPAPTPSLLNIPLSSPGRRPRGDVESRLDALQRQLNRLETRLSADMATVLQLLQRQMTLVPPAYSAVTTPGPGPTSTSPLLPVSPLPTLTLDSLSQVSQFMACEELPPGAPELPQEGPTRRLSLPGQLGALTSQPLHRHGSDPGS

| SMILES | hERG current change (%, negative = inhibition) at 10uM |
| --- | --- |
| CCCCNC(=S)N(C)/N=C/c1ccc2c(c1)OCO2 | -50.1% |
| Cc1ccc(C(=O)NCC(=O)OCC(=O)c2c(N)n(C)c(=O)n(C)c2=O)s1 | 9.14% |
| CCOC(=O)c1c(-c2ccccc2)csc1NC(=O)CSc1ccccc1 | -4.13% |
| COc1ccccc1NC(=O)COC(=O)c1ccccc1OCC(=O)Nc1ccc(SC(F)F)cc1 | 1.67% |
| CCCCS(=O)CC(COC)OC(=O)c1ccccc1 (centres unmarked) | 2.46% |
| COc1ccc(C(C(=O)Nc2ccc(F)cc2)N(C(=O)Cn2nnc3ccccc32)C2CC2)cc1 (centres unmarked) | -45.6% |
| COC(=O)Nc1ncc(CN2C(=O)c3ccccc3C2=O)s1 | -23% |
| COC(=O)c1ccccc1NC(=O)NCc1ccccn1 | -6.01% |
| O=C(NN=C1CCCCCCCCCCC1)c1cccnc1 | 19.8% |
| CC(NCc1ccc(S(N)(=O)=O)cc1)C(=O)Nc1cccc(Cl)c1 (centres unmarked) | -8.15% |
| O=C(CSC1=NS(=O)(=O)c2ccccc2N1)c1ccccc1 | -8.85% |
| CCC(C)[C@H](NC(=O)Nc1ccc(S(N)(=O)=O)cc1)C(=O)OC (some centres unmarked) | 13.1% |
| Cn1c(=O)[nH]c(=O)c2c1nc(SCC(=O)O)n2Cc1ccccc1 | -5.45% |
| FC(F)(F)c1cccc(CNC2c3ccccc3-c3ccccc32)c1.O=C(O)C(=O)O | 20.4% |
| CC1=C(C(=O)Nc2ccccc2)C(c2ccc3c(c2)OCO3)C2=C(CCCC2=O)N1 (centres unmarked) | -14.2% |
| CCOc1ccc(C(O)Cn2c(=N)n(CCN3CCCCC3)c3ccccc32)cc1.Cl (centres unmarked) | -77.2% |
| O=C(/C=C/c1cccc([N+](=O)[O-])c1)NCCc1ccc(F)cc1 | -21.8% |
| O=C(NCc1ccccc1)C1CCCN(S(=O)(=O)c2cccs2)C1 (centres unmarked) | -0.56% |
| COC(=O)c1nn(-c2ccc(F)cc2)ccc1=O | 8.12% |

| SMILES | hERG current change (%, negative = inhibition) at 10uM |
| --- | --- |
| CCOc1ccc(CN(C)C(=O)CCl)cc1 | -1.2% |
| COP(=O)(OC)C(Nc1ccccn1)c1ccccc1 (centres unmarked) | 26.6% |
| CCOC(=O)c1cnc2c(Cl)cccc2c1NCCCN1CCOCC1 | -44.7% |
| CCOc1cc(C(=O)N2CCC(CC3CC(c4ccccc4)=NO3)(C(=O)NCc3ccc(OC)cc3)CC2)cc(OCC)c1OCC (centres unmarked) | -8.88% |
| CN1CCN(CC(=O)Nc2ccc(Cl)cc2Cl)CC1 | -69.4% |
| Cc1ccc(C(=O)N/C(=C/c2ccc(-c3cc(C(F)(F)F)ccc3Cl)o2)C(=O)NCc2cccnc2)cc1 | -1.72% |
| CC(C)C(NC(=O)c1ccccc1NC(=O)c1ccco1)C(=O)O (centres unmarked) | -14.1% |
| CCc1ccc(S(=O)(=O)Nc2cccc(-c3ccc4nnc(C)n4n3)c2)s1 | -11.6% |
| CCOC(=O)N1CCN(c2nc(C)c3c(n2)CCCC3=O)CC1 | 7.97% |
| Nc1sc(-c2ccccc2)n[n+]1Cc1cccc2cccnc12.[Br-] | -66.7% |
| COc1ccc(-c2cc(C#N)nc(N3CCNCC3)n2)cc1 | -79.3% |
| O=C(CNS(=O)(=O)c1ccc(F)cc1)N1CCN(c2ccccc2)CC1 | -11.7% |
| COc1ccc(NC(=O)NCCCCc2ccccc2)cc1 | 1.06% |
| CCOc1ccc(NC(=O)C(CC(=O)O)Cc2ccc(Br)cc2)cc1 (centres unmarked) | 11.1% |
| O=C(Nc1nc2ccccc2n1Cc1ccc(Cl)cc1)c1ccco1 | 5.47% |
| COC(=O)c1c(NC(=O)C2CCCCC2)sc2c1CCN(C(C)C)C2.Cl | -16.5% |
| Cc1ccc(C(=O)c2oc3ccc(Cl)cc3c2NC(=O)CN2CCN(C)CC2)cc1 | -74.3% |
| CCC(C)NC(=O)Nc1ccccc1F (centres unmarked) | -24.5% |
| COc1cccc(CC2(CO)CCN(C(=O)NCCc3ccccc3)CC2)c1 | 0.136% |

| SMILES | hERG current change (%, negative = inhibition) at 10uM |
| --- | --- |
| COc1ccc(CCNC(=O)c2ccc(-c3cccc([N+](=O)[O-])c3)o2)cc1OC | -26.7% |
| CC(C)CCNC(=O)c1ccc2c(SCC(=O)O)c3c(nc2c1)CCCC3 | -2.6% |
| COc1ccc(OCC(=O)Nc2ccc3c(c2)nc(CCN2CCC(C)CC2)n3C)cc1 | -75.4% |
| CCOC(=O)N1CCN(S(=O)(=O)c2ccc(C(=O)N(CCN(C)C)c3nc4ccc(CC)cc4s3)cc2)CC1.Cl | -51.9% |
| Cc1cccc(C(=O)NCC(=O)N2CCN(S(=O)(=O)c3ccccc3)CC2)c1 | -10.8% |
| COc1ccc(N(C)S(=O)(=O)c2ccc(Cl)c(C(=O)NCC(C)(C)N3CCOCC3)c2)cc1 | -41.5% |
| CN(C)CCCN(C(=O)c1ccc(S(=O)(=O)N2CCCCCC2)cc1)c1nc2c(F)cccc2s1.Cl | -66.2% |
| Cc1ccc(CN2CCN(Cc3cccn3-c3ccccn3)CC2CCO)cc1 (centres unmarked) | -82% |
| O=c1c2ccccc2[nH]c(=S)n1CCN1CCN(Cc2ccccc2)CC1 | -19.8% |
| COc1ccccc1OCCNC(=O)c1cc([N+](=O)[O-])cc([N+](=O)[O-])c1 | 12.2% |
| Cc1cccnc1NC(=O)Cn1c(=O)oc2ccccc21 | 23% |
| Cc1cc(C)n(CC(O)CN(c2cccc([N+](=O)[O-])c2)S(=O)(=O)c2ccccc2)n1 (centres unmarked) | 7.08% |
| CCCCN(Cc1ccccc1)C1CCN(Cc2ccccc2)CC1 | -53.5% |
| Cc1ccc(S(=O)(=O)N(C)CCCC(=O)NCc2ccc3c(c2)OCO3)cc1 | -23.5% |
| COc1cccc(C(=O)Nc2c3c(nn2-c2ccc([N+](=O)[O-])cc2)CS(=O)(=O)C3)c1 | -53.8% |
| O=C(Nc1nc(N2C(=O)c3ccccc3C2=O)n(-c2ccccc2)n1)c1ccc(Cl)cc1 | -7.9% |
| CC1(C)Cc2cccc(OCC(=O)N3CCN(c4ccccc4Cl)CC3)c2O1 | -64.3% |
| Cc1cc(C)cc(OCC(=O)NCC2CCCO2)c1 (centres unmarked) | -11.8% |
